Records with an inconclusive call do not appear. Activity calls are given as the source filed them. Rule for the calls: active = hit-call score of the fitted dose curve at least 0.9, where 1 is the maximum; inconclusive = response in the unintended direction; inactive = score below 0.9.

Read-out in one assay: organic anion transporter (SLCO1B1), SLCO1B1 (gene 10599)
Description: CLD_SLCO1B1_24hr: CellzDirect (CLD) Gene Expression Assay for organic anion transporter (SLCO1B1) at 24 hours (AID 2283690). Put shortly:
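Primary human hepatocytes (two donor preparations) dosed daily for two days with chemicals at multiple concentrations, 0.2% DMSO vehicle. SLCO1B1 mRNA at 24 h measured by qNPA chemiluminescence; induction fitted relative to DMSO.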
As to `CC1COC(Cn2cncn2)(c2ccc(Oc3ccc(Cl)cc3)cc2Cl)O1` (stereo unspecified), the result was inactive. Still for that read-out and setting: in the case of `C=CC1(C)OC(=O)N(c2cc(Cl)cc(Cl)c2)C1=O` (stereo unspecified) it was “inactive”; in that of `CCc1nn(C)c(C(=O)NCc2ccc(C(C)(C)C)cc2)c1Cl`, “inactive”. Still for that read-out and setting: with `Cc1cc(Cl)ccc1OCC(=O)O` the entry was “inactive”; with `COC(=O)c1ccccc1C(=O)OC`, “inactive”.

Turning to `CCOc1cc(Oc2ccc(C(F)(F)F)cc2Cl)ccc1[N+](=O)[O-]`, the compound was called inactive.

Regarding `Oc1ccccc1-c1ccccc1`, the result was inactive. Still for that read-out and setting: in the case of `C#CCOS(=O)OC1CCCCC1Oc1ccc(C(C)(C)C)cc1` (stereo unspecified) it was “inactive”; in that of `Cc1c(F)c(F)c(COC(=O)C2C(/C=C(\Cl)C(F)(F)F)C2(C)C)c(F)c1F` (stereo unspecified), “inactive”; in that of `COc1nc(C)nc(NC(=O)NS(=O)(=O)c2ccccc2Cl)n1`, “inactive”. The same measure, in the same setting: with `COC(=O)N(OC)c1ccccc1COc1ccn(-c2ccc(Cl)cc2)n1` the entry was “inactive”; with `CCON=C(CC)C1=C(O)CC(c2c(C)cc(C)cc2C)CC1=O` (stereo unspecified), “inactive”; with `CC(C)(C)c1ccc(CSc2cnn(C(C)(C)C)c(=O)c2Cl)cc1`, “inactive”. Same read-out and setting: with `CCOC(=O)CC(SP(=S)(OC)OC)C(=O)OCC` (stereo unspecified) the entry was “inactive”; with `COc1nc(C)nc(NC(=O)NS(=O)(=O)c2ccccc2CCC(F)(F)F)n1`, “inactive”. `O=C(Nc1ccccc1)Nc1ccnc(Cl)c1`: the compound was classed as inactive. On the same count and under the same terms, with `O=C(O)c1nc(Cl)ccc1Cl` the entry was “inactive”.

For the compound `CC(C)C1(C)N=C(c2nc3ccccc3cc2C(=O)O)NC1=O` (stereo unspecified), the compound was called inactive.

Regarding `CNC(=O)ON=CC(C)(C)SC`, the result was inactive. On the same count and under the same terms, in the case of `COC(=O)C(C)Oc1ccc(Oc2ccc(Cl)cc2Cl)cc1` (stereo unspecified) it was “inactive”.

Read-out in the next assay: alkyl and aryl transferase (GSTA2), GSTA2 (gene 2939)
Briefly: CLD_GSTA2_24hr: CellzDirect (CLD) Gene Expression Assay for alkyl and aryl transferase (GSTA2) at 24 hours (AID 2283693). Put shortly:
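Primary human hepatocytes (two donor preparations) dosed daily for two days with chemicals at multiple concentrations (vehicle 0.2% DMSO); GSTA2 mRNA at 24 h measured by qNPA chemiluminescence, gain-of-signal versus DMSO.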
On to `CC1COC(Cn2cncn2)(c2ccc(Oc3ccc(Cl)cc3)cc2Cl)O1` (stereo unspecified), for which the call was inactive. Still for that read-out and setting: with `CCc1nn(C)c(C(=O)NCc2ccc(C(C)(C)C)cc2)c1Cl` the entry was “inactive”; with `COC(=O)c1ccccc1C(=O)OC`, “inactive”; with `Oc1ccccc1-c1ccccc1`, “inactive”. Turning to `C#CCOS(=O)OC1CCCCC1Oc1ccc(C(C)(C)C)cc1` (stereo unspecified), the compound was called inactive. Consider `Cc1c(F)c(F)c(COC(=O)C2C(/C=C(\Cl)C(F)(F)F)C2(C)C)c(F)c1F` (stereo unspecified), for which the call was inactive. On the same count and under the same terms, in the case of `COc1nc(C)nc(NC(=O)NS(=O)(=O)c2ccccc2Cl)n1` it was “inactive”; in that of `COC(=O)N(OC)c1ccccc1COc1ccn(-c2ccc(Cl)cc2)n1`, “inactive”.

For `CC(C)(C)c1ccc(CSc2cnn(C(C)(C)C)c(=O)c2Cl)cc1`, the outcome was inactive. On the same count and under the same terms, in the case of `CCOC(=O)CC(SP(=S)(OC)OC)C(=O)OCC` (stereo unspecified) it was “inactive”; in that of `COc1nc(C)nc(NC(=O)NS(=O)(=O)c2ccccc2CCC(F)(F)F)n1`, “inactive”; in that of `O=C(O)c1nc(Cl)ccc1Cl`, “inactive”. Still for that read-out and setting: in the case of `CC(C)C1(C)N=C(c2nc3ccccc3cc2C(=O)O)NC1=O` (stereo unspecified) it was “inactive”; in that of `CNC(=O)ON=CC(C)(C)SC`, “inactive”. On the same count and under the same terms, in the case of `CN(C)C(=S)SSC(=S)N(C)C` it was “inactive”; in that of `COC(=O)C(C)Oc1ccc(Oc2ccc(Cl)cc2Cl)cc1` (stereo unspecified), “inactive”.
